Results as given in PubChem BioAssay (Tox21).
Inconclusive results are not listed. The source made the active and inactive calls. Unless noted, calls come from the whole dose curve; as a rule, active = well fitted curve in the direction sought with a large enough effect in the repeat runs; inconclusive = weak or mixed curves; inactive = no such curve, though single readings can be large; an effect the other way counts as inactive or inconclusive.

Assays:
[1] = qHTS assay to identify small molecule that activate the aryl hydrocarbon receptor (AhR) signaling pathway - cell viability counter screen (AID 743086); conditions: HepG2-AhR-luc viability, CellTiter-Fluor, 24 h; series mostly up to 70.3 µM;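 note: HepG2 liver cells carrying the AhR DRE luciferase reporter; nearly all actives have a fitted effect of over 45% in size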
Method in brief: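 HepG2-AhR-luc (HG2L7.5c1) cells, 4000/well, treated 24 h at 37 C with compound; viability measured as CellTiter-Fluor fluorescence after 30 min in the same wells as the luciferase read.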

[2] = qHTS assay for small molecule agonists of the antioxidant response element (ARE) signaling pathway (AID 743202; active = well fitted activation curve with a large enough effect in the signal ratio in the repeat runs, not every such curve was filed as active; the % refers to the signal ratio; note: potency is the fitted concentration of half-maximal effect); conditions: HepG2 ARE-bla reporter, beta-lactamase FRET, 16 h; series mostly up to 73.3 µM
Method in brief: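 HepG2 ARE-bla cells; 16 h treatment at 37 C; FRET-based beta-lactamase fluorescence read after 2 h substrate incubation at room temperature.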

[3] = qHTS assay for small molecule agonists of the antioxidant response element (ARE) signaling pathway - cell viability counter screen (AID 743203; calls by dose curve; note: nearly all actives have a fitted effect of over 55% in size); conditions: ARE-bla HepG2 viability, CellTiter-Glo luminescence, 16 h; series mostly up to 73.3 µM
Method in brief: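 Measured in the same wells as the beta-lactamase ARE reporter, this read-out is CellTiter-Glo luminescence from HepG2 ARE-bla cells given compounds for 16 hrs.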

[4] = qHTS assay for small molecule activators of the heat shock response signaling pathway - cell viability counter screen (AID 743209); conditions: HSE-bla HeLa viability, CellTiter-Glo luminescence, 5 h; series mostly up to 62.6 µM; note: nearly all actives have a fitted effect of over 50% in size
Method in brief: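 Same-well multiplex: after 2.5 h room-temperature incubation with LiveBLAzer B/G substrate and fluorescence reading, CellTiter-Glo reagent was added to HSE-bla HeLa cells that had received compound for 5 h at 37 C; luminescence read after 30 min.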

[5] = qHTS assay for small molecule activators of the heat shock response signaling pathway (AID 743210; active = well fitted activation curve with a large enough effect in the signal ratio in the repeat runs, with a control signal flat, not every such curve was filed as active; the % refers to the signal ratio;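 note: HeLa cells with beta-lactamase reporter driven by heat shock elements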); conditions: HeLa HSE-bla reporter, beta-lactamase ratio, 5 h; series mostly up to 62.6 µM
Method in brief: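 Following overnight attachment, HSE-bla HeLa cells received test compounds for 5 h at 37 C; beta-lactamase activity was then detected via FRET substrate fluorescence.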

[6] = qHTS assay to identify small molecule agonists of the peroxisome proliferator-activated receptor delta (PPARd) signaling pathway - cell viability counter screen (AID 743211); conditions: PPARd-bla HEK293H viability, CellTiter-Glo luminescence, 17 h; series mostly up to 62.6 µM; note: nearly all actives have a fitted effect of over 55% in size
Method in brief: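 PPARd-bla HEK293H cells (UAS-beta-lactamase reporter) were treated with compounds for 17 h at 37 C. Viability was then read in the same wells by CellTiter-Glo luminescence after 30 min at room temperature.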

[7] = qHTS assay to identify small molecule antagonists of the peroxisome proliferator-activated receptor delta (PPARd) signaling pathway - cell viability counter screen (AID 743213); conditions: PPARd-bla HEK293H viability, CellTiter-Glo luminescence, 17 h; series mostly up to 62 µM; note: nearly all actives have a fitted effect of over 50% in size; note: potency is the fitted concentration of half-maximal effect
Method in brief: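 PPARd-bla HEK293H cells (3000/well) got compound plus 300 nM L165041 agonist for 17 h at 37 C. Viability in the same wells came from CellTiter-Glo luminescence after 30 min at room temperature.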

[8] = qHTS assay to identify small molecule antagonists of the farnesoid-X-receptor (FXR) signaling pathway - cell viability counter screen (AID 743221; active = well fitted cell-killing curve with a large enough effect in the repeat runs, not every such curve was filed as active; note: nearly all actives have a fitted effect of over 50% in size; note: potency is the fitted concentration of half-maximal effect); conditions: FXR-bla HEK293T viability, CellTiter-Glo luminescence, 16 h; series mostly up to 62.6 µM
Method in brief: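 FXR-UAS-bla HEK 293T cells were treated with test compounds plus chenodeoxycholic acid (50 uM final) for 16 h at 37 C. Cell viability in the same wells was then read as CellTiter-Glo luminescence after 30 min at room temperature.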

[9] = qHTS assay to identify small molecule agonists of the vitamin D receptor (VDR) signaling pathway - cell viability counter screen (AID 743224); conditions: VDR-bla HEK293T viability, CellTiter-Glo luminescence, 16 h; series mostly up to 62.6 µM; note: nearly all actives have a fitted effect of over 50% in size; note: potency is the fitted concentration of half-maximal effect
Method in brief: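 In parallel with the bla FRET readout, cytotoxicity toward VDR-bla cells after 16 h compound exposure was assessed by CellTiter-Glo, with luminescence recorded after a 30 min room-temperature incubation.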

[10] = qHTS assay to identify small molecule agonists of the farnesoid-X-receptor (FXR) signaling pathway - cell viability counter screen (AID 743218); conditions: FXR-bla HEK293T viability, CellTiter-Glo luminescence, 16 h; series mostly up to 62.6 µM; note: nearly all actives have a fitted effect of over 45% in size
Method in brief: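 Readout: CellTiter-Glo luminescence, 30 min RT, multiplexed after the FXR-bla FRET reading. HEK 293T FXR-UAS-bla cells received compound 5 h post-plating and were incubated 16 h at 37 C.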

[11] = target: Vitamin D3 receptor (Homo sapiens) (UniProt P11473); test: qHTS assay to identify small molecule agonists of the vitamin D receptor (VDR) signaling pathway (AID 743222; calls by dose curve); conditions: HEK293T VDR-UAS-bla, beta-lactamase FRET ratio, 16 h; series mostly up to 63.5 µM
Vitamin D3 receptor (Homo sapiens), sequence (P11473 whole entry, looked up): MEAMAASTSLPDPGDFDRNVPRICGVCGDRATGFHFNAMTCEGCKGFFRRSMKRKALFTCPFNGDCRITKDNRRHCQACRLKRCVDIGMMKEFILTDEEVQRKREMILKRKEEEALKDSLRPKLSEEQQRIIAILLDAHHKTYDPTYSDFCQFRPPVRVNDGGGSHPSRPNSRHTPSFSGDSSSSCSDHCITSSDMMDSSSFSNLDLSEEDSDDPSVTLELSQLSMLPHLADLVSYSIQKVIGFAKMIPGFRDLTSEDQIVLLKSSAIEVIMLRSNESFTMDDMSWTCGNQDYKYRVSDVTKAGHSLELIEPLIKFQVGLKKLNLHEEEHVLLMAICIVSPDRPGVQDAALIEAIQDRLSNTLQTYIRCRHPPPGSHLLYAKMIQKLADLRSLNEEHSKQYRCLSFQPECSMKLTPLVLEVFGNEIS
Method in brief: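 Following 4 h attachment at 37C, VDR-bla cells (2,000 per well) received DMSO-dissolved compounds or controls. After 16 h incubation, LiveBLAzer B/G FRET substrate was added and fluorescence read 2 h later at room temperature.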

[12] = target: Peroxisome proliferator-activated receptor gamma (Homo sapiens) (UniProt P37231); test: qHTS assay to identify small molecule agonists of the peroxisome proliferator-activated receptor gamma (PPARg) signaling pathway (AID 743094; active = well fitted activation curve with a large enough effect in the signal ratio in the repeat runs, not every such curve was filed as active; the % refers to the signal ratio); conditions: HEK293H PPARg-UAS-bla, beta-lactamase FRET ratio, 17 h; series mostly up to 57 µM
Peroxisome proliferator-activated receptor gamma (Homo sapiens), sequence (P37231 whole entry, looked up): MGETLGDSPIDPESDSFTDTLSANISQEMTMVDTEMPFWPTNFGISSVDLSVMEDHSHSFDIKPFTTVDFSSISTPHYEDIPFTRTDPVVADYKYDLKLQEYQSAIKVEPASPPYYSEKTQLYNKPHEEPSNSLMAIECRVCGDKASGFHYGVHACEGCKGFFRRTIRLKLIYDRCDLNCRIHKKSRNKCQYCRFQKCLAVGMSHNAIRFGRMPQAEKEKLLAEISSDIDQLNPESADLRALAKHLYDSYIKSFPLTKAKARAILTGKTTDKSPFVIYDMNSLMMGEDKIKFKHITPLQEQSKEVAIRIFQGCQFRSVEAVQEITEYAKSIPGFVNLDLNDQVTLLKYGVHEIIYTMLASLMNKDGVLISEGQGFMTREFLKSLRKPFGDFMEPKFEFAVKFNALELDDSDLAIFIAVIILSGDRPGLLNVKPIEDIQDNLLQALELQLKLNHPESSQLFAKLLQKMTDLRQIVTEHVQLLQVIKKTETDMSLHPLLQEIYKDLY
Method in brief: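 Cell-based bla reporter, HEK293H background, PPARg-driven UAS. Pre-incubation 5 h, 37C, 5% CO2. Compound 17 h, 37C. Substrate 1 h RT; fluorescence.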

[13] = target: Bile acid receptor (Homo sapiens) (UniProt Q96RI1); test: qHTS assay to identify small molecule antagonists of the farnesoid-X-receptor (FXR) signaling pathway (AID 743217; active = well fitted inhibition curve with a large enough effect in the signal ratio in the repeat runs, not every such curve was filed as active; the % refers to the signal ratio); conditions: HEK293T FXR-UAS-bla, beta-lactamase ratio, CDCA-stimulated, 16 h; series mostly up to 62.6 µM
Bile acid receptor (Homo sapiens), sequence (Q96RI1 whole entry, looked up): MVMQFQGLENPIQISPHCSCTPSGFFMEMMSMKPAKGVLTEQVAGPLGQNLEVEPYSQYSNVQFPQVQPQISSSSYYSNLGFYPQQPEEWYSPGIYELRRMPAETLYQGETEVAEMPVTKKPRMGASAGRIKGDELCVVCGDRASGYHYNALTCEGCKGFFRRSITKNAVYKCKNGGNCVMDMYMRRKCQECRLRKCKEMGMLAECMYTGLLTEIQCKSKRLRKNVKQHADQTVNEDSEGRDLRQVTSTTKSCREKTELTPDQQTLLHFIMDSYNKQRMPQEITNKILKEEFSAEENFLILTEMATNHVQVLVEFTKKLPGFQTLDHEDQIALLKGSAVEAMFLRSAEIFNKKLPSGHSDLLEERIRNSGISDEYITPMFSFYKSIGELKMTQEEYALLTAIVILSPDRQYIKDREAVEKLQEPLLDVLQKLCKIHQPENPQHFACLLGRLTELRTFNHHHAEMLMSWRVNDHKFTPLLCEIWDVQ
Method in brief: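 FRET fluorescence after 2 h room-temperature LiveBLAzer loading gives the readout. Prior step: FXR-bla HEK 293T cells, seeded and incubated 5 h, received test compounds plus 50 uM final CDCA for 16 h at 37 °C.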

[14] = target: Bile acid receptor (Homo sapiens) (UniProt Q96RI1); test: qHTS assay to identify small molecule agonists of the farnesoid-X-receptor (FXR) signaling pathway (AID 743220; active = well fitted activation curve with a large enough effect in the signal ratio in the repeat runs, not every such curve was filed as active; the % refers to the signal ratio); conditions: HEK293T FXR-UAS-bla, beta-lactamase FRET ratio, 16 h; series mostly up to 62.6 µM
Method in brief: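 FXR-UAS-bla HEK 293T cells carrying a UAS-driven beta-lactamase reporter were plated for 5 h at 37C/5% CO2, then exposed to DMSO-dissolved Tox21 10K compounds for 16 h at 37C. A LiveBLAzer B/G FRET substrate was loaded for 2 h at room temperature before fluorescence reading.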

[15] = qHTS assay to identify small molecule antagonists of the peroxisome proliferator-activated receptor gamma (PPARg) signaling pathway - cell viability counter screen (AID 743194); conditions: PPARg-bla HEK293H viability, CellTiter-Glo luminescence, 17 h; Potency: co-treated with 50 nM rosiglitazone unless noted; series mostly up to 62.6 µM; note: nearly all actives have a fitted effect of over 55% in size
Method in brief: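 Cytotoxicity counter screen in PPARg-bla HEK293H cells, same wells as reporter assay. Compounds plus 50 nM rosiglitazone (final) for 17 h at 37 C, then viability read by CellTiter-Glo luminescence.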

[16] = target: Peroxisome proliferator-activated receptor delta (Homo sapiens) (UniProt Q03181); test: qHTS assay to identify small molecule agonists of the peroxisome proliferator-activated receptor delta (PPARd) signaling pathway (AID 743212; calls by dose curve); conditions: HEK293H PPARd-UAS-bla, beta-lactamase FRET ratio, 17 h; series mostly up to 62.6 µM
Peroxisome proliferator-activated receptor delta (Homo sapiens), sequence (Q03181 whole entry, looked up): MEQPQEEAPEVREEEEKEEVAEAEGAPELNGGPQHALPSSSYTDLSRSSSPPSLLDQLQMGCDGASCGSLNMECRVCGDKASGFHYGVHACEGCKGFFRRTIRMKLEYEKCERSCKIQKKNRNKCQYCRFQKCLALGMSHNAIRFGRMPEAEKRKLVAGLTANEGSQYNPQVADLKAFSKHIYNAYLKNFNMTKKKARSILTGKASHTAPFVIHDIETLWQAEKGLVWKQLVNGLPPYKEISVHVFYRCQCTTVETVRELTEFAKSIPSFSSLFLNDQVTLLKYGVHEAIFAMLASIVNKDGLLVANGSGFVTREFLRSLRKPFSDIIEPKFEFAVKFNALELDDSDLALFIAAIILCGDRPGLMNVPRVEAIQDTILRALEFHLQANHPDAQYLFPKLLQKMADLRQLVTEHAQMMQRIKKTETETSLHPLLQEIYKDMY
Method in brief: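 Tox21 library screened in GeneBLAzer PPARd UAS-bla HEK293H cells. After compound treatment at 37 C, a FRET-based beta-lactamase substrate was applied for 2 h and fluorescence recorded.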

Measured: Potency

O=C1C[C@@H]2OCC=C3CN4CC[C@]56c7ccccc7N1[C@H]5[C@H]2[C@H]3C[C@H]46
inactive: [1] | [2] | [3] | [4] | [5] | [6] | [7] | [8] | [9]

C1=CCC=C1
inactive: [1] | [2] | [3] | [7] | [10] | [8] | [11] | [9]

COP(=S)(OC)Oc1nc(Cl)c(Cl)cc1Cl
inactive: [12] | [2] | [3] | [6] | [13] | [10] | [14] | [8] | [9]

CO/N=C(/C1=NOCCO1)c1ccccc1Oc1ncnc(Oc2ccccc2Cl)c1F
active: [2] 0.544 µM
inactive: [15] | [3] | [4] | [16] | [8]

C[C@]12Cc3cn[nH]c3C[C@@H]1CC[C@@H]1[C@@H]2CC[C@@]2(C)[C@H]1CC[C@]2(C)O
active: [2] 26.6 µM | [7] 29.8 µM | [8] 33.5 µM | [9] 29.8 µM
inactive: [3] | [4] | [14] | [11]
